Experimental data taken from PubChem BioAssay (NCATS).
Inconclusive results are not listed. Activity calls are given as the source filed them. Calls come from the whole dose curve; as a rule, active = well fitted curve in the direction sought with a large enough effect; inconclusive = small, poorly fitted or top-dose-only effect, or another doubt; inactive = no such curve, though single readings can be large; an effect the other way counts as inactive or inconclusive.

Columns and labels:
[1] = molecular target: Calcium and integrin-binding protein 1 (Homo sapiens) (UniProt Q99828); experiment: Primary qHTS for Identification of Calcium Integrin Binding Protein 1 (CIB1) Competitor (AID 1508620);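 note: GST tagged CIB1 binding a fluorescein labelled alphaIIb integrin peptide tracer; top concentration of the series differs between compounds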
Sequence of Calcium and integrin-binding protein 1 (Homo sapiens) (Q99828 whole entry, looked up): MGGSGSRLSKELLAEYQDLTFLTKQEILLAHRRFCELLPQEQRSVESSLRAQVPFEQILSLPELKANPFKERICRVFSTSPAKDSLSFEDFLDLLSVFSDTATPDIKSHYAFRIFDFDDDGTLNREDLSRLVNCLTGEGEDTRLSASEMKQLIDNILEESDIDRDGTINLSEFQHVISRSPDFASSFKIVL
Procedure, shortened: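 CIB1-GST (1 uM final) and compound incubated 15 min at room temperature before adding FITC-alphaIIb peptide tracer (100 nM final). Competition for binding read by fluorescence polarization (ex 480, em 540) after another 15 min at room temperature.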

[2] = Primary qHTS for inhibitors of nuclear receptor binding SET domain protein 2 (NSD2) in an isogenic RCH-ACV NSD2 p.E1099K mutant (9B) (AID 1645876); note: nearly all actives have a fitted effect of over 70% in size
[3] = Primary qHTS for inhibitors of nuclear receptor binding SET domain protein 2 (NSD2) in an RCH-ACV wild type WT cells (2C) (AID 1645877); note: nearly all actives have a fitted effect of over 70% in size
% is set by controls: 0 for no effect and ±100 for the full control effect.

CC1(C)CC[C@]2(C(=O)O)CC[C@]3(C)C(=CCC4[C@@]5(C)C(=O)C[C@H](O)[C@@](C)(CO)C5CC[C@]43C)[C@@H]2C1 (some centres not stated)
inactive: Potency [1] | Potency [2] | Potency [3]

C[C@@]1(C(=O)O)CCC[C@@]2(C)C3=CC[C@H]4C[C@@]3(CC[C@H]12)CC4(O)CO (some centres not stated)
inactive: Potency [1] | Potency [2] | Potency [3]

C[C@]1(OC(=O)/C=C\c2ccc(O)cc2)C[C@@H](O)[C@]2(O)C=CO[C@@H](O[C@@H]3O[C@H](CO)[C@@H](O)[C@H](O)[C@H]3O)C12 (some centres not stated)
inactive: Potency [1] | Potency [2] | Potency [3]

CC1=C[C@H](O)[C@H]2C(C)(C)CCC[C@]2(C)[C@@]1(O)CO
inactive: Potency [1] | Potency [2] | Potency [3]

CC(C)C1NC(=O)C(CC2(O)c3ccccc3N3C(=O)C(Cc4ccccc4)NC32)NC1=O (configuration not stated)
inactive: Potency [1] | Potency [2] | Potency [3]

Cc1occc(=O)c1O[C@@H]1O[C@H](COC(=O)CC(C)(O)CC(=O)O)[C@@H](O)[C@H](O)[C@H]1O (some centres not stated)
inactive: Potency [1] | Potency [2] | Potency [3]

COC(=O)C[C@@H]1C(C(=O)O)=CO[C@@H](O[C@@H]2O[C@H](CO)[C@@H](O)[C@H](O)[C@H]2O)/C1=C\COC(=O)/C=C/c1ccc(O)c(OC)c1
inactive: Potency [1] | Potency [2] | Potency [3]

CC1CCC2(C)CCC3(C)C(=CCC4C5(C)CCC(O)C(C)(C(=O)O)C5CCC43C)C2C1C (configuration not stated)
inactive: Potency [1] | Potency [2] | Potency [3]

COCC1OC(n2cnc3c(=O)[nH]cnc32)C(O)C1O (configuration not stated)
inactive: Potency [1] | Potency [2] | Potency [3]

C=CCc1cc(OC)c(OC(C)C(O)c2ccc(O)c(OC)c2)c(OC)c1 (configuration not stated)
inactive: Potency [1] | Potency [2] | Potency [3]

CC(CCc1ccc(O)cc1)O[C@@H]1O[C@H](CO[C@@H]2OC(CO)[C@H](O)[C@H]2O)[C@@H](O)[C@H](O)[C@H]1O (some centres not stated)
inactive: Potency [1] | Potency [2] | Potency [3]

CC(C)(O)C1CC=C(C(=O)OC[C@H]2O[C@@H](OC(=O)C3=CCC(C(C)(C)O)CC3)[C@H](O)[C@@H](O)[C@@H]2O)CC1 (some centres not stated)
inactive: Potency [1] | Potency [2] | Potency [3]

CC12CC(O)C(O)C=C1c1cc(O)cc(O)c1C(=O)O2 (configuration not stated)
inactive: Potency [1] | Potency [2] | Potency [3]

CC1OC(OC2C(OC3C(O[C@H]4CC[C@@]5(C)C(CC[C@]6(C)C5CC=C5C7CC(C)(C)CC(O)[C@]7(C)CC[C@]56C)C4(C)C)OC(C(=O)O)C(O)C3O)OCC(O)C2O)C(O)C(O)C1O (some centres not stated)
inactive: Potency [1] | outcome [2] inactive [at 9.23 µM] | activity change, negative = cell killing [3] 4.8% [at 9.23 µM]

O=C(Cc1ccccc1)OC[C@H]1O[C@H](O[C@H]2O[C@H](CO)[C@@H](O)[C@H](O)[C@H]2O)[C@H](O)[C@@H](O)[C@@H]1O
inactive: Potency [1] | Potency [2] | Potency [3]

CO[C@@H]1[C@]2(O)C(=O)N3/C=C\C(C)(C)c4[nH]c5ccccc5c4/C=C\3C(=O)N2[C@]23[C@H](CO)C(C)(C)N2c2ccccc2[C@]13O
inactive: Potency [1] | Potency [2] | Potency [3]

COC(=O)C1=COC(OC2OC(CO)C(O)C(O)C2O)C2C(C)C(OC(=O)/C=C/c3ccc(O)cc3)C(O)C12 (configuration not stated)
inactive: Potency [1] | Potency [2] | Potency [3]

COC(=O)C1=CO[C@@H](O[C@@H]2O[C@H](CO)[C@@H](O)[C@H](O)[C@H]2O)[C@@H]2C(CO)=CC[C@H]12
inactive: Potency [1] | Potency [2] | Potency [3]

C/C=C(\C)C(=O)OCC1OC(OCC2OC(OC3(CO)OC(CO)C(O)C3O)C(O)C(O)C2O)C(O)C(O)C1O (configuration not stated)
inactive: Potency [1] | Potency [2] | Potency [3]

O=C(/C=C/c1ccc(O)cc1)OC[C@@]1(O)C=C[C@@H]2C(C(=O)O)=CO[C@@H](O[C@@H]3O[C@H](CO)[C@@H](O)[C@H](O)[C@H]3O)[C@@H]21
inactive: Potency [1] | Potency [2] | Potency [3]

CC1(C)COC(=O)[C@@H]1O[C@@H]1O[C@H](CO)[C@@H](O)[C@H](O)[C@H]1O
inactive: Potency [1] | Potency [2] | Potency [3]

COc1cc(/C=C/C(=O)O[C@H]2[C@@H]3C=CO[C@@H](O[C@@H]4O[C@H](CO)[C@@H](O)[C@H](O)[C@H]4O)[C@@H]3[C@@]3(CO)O[C@@H]23)ccc1O
inactive: Potency [1] | Potency [2] | Potency [3]

O=C(O)Cc1cn([C@@H]2OC[C@@H](O[C@@H]3O[C@H](CO)[C@@H](O)[C@H](O)[C@H]3O)[C@H](O)[C@H]2O[C@@H]2O[C@H](CO)[C@@H](O)[C@H](O)[C@H]2O)c2ccccc12
inactive: Potency [1] | Potency [2] | Potency [3]

C/C1=C\CC(C)(C)/C=C/C/C(C(=O)O)=C/CC1
inactive: Potency [1] | Potency [2] | Potency [3]
